TGFb inhibitor: TGF-b pathway inhibition; HepG2 CAGA-GFP TGF-b/SMAD3 reporter, GFP fluorescence, 18 h; TGF-beta stimulated, 500 pg/mL final; Potency, µM (top dose mostly 46.1 µM), for the others: top-dose activity, negative = inhibition, most hits filed as inhibitors; 1.2% of 410,000 active; AID 588855; further: on the % scale 0 is the no-effect control and ±100 the full control effect; nearly all actives have a fitted effect of over 65% in size
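HEPG2 CAGA-GFP cells (1000/well, DMEM with 1% FBS) were pre-incubated 2 h at 37 degrees C, given compound by pin tool, then stimulated with TGF-beta at 500 pg/mL final for 18 h before per-cell GFP fluorescence imaging.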
HepG2 tox: counter-screen for TGF-b inhibitors: cytotoxicity in HepG2 cells. HepG2 CAGA-GFP viability, ATP luminescence, 18 h. Potency, µM (top dose mostly 46.1 µM), inactives show at the highest dose activity change, negative = cytotoxicity, actives largely listed as cytotoxic. 0.76% of 410,000 active. AID 588856
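HepG2 CAGA-GFP cells (1000/well, DMEM with 1% FBS) received compound, then TGF-beta at 500 pg/mL final, and were incubated 18 hours at 37 degrees C. Viability was read by CellTiter-Glo luminescence. Media-only wells were set as complete cell-killing and DMSO as no toxicity.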
ATXN2 expr inh: reduces ATXN2 reporter expression in HEK-293 cells. 0.72% of 360,000 active. HEK-293 ATXN2-luciferase reporter, luminescence, 24 h. AID 1745845. Potency, µM (titrated, usually from 57 µM), inactives show top-dose activity change, negative = inhibition, usual class: inhibitors; further: on the % scale 0 is the no-effect control and ±100 the full control effect; nearly all actives have a fitted effect of over 55% in size
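ATXN2-luciferase reporter cells (luciferase flanked by upstream and downstream ATXN2 gene portions) were treated 24 h at 37 °C with compounds at up to 57 uM. SteadyGlo luminescence gave expression; GF-AFC fluorescence gave viability.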
S2 tox: cell viability loss in ATXN counter-screen; 0.49% of 400,000 active; S2 cells (HEK-293 line with an ATXN2-luciferase reporter) viability, CellTiter-Fluor protease fluorescence, 24 h; Potency, µM (top dose mostly 56.7 µM), hits mostly cytotoxic; further: nearly all actives have a fitted effect of over 40% in size
KB-3-1 cytotox: KB-3-1 parental cell cytotoxicity; 1.4% of 400,000 active; Potency, µM (doses to about 46.1 µM), actives largely listed as cytotoxic; KB-3-1 viability, CellTiter-Glo ATP luminescence, 72 h; AID 1347075; further: on the % scale 0 is the no-effect control and ±100 the full control effect; nearly all actives have a fitted effect of over 60% in size
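Cells are dispensed, compounds pinned in, plates held at 37 °C for 72 h, then CellTiter-Glo is added and luminescence read after 10 minutes. Cell line: parental KB-3-1 in phenol-red-free DMEM, 10% FBS.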
KB-V1 MDR tox: KB-V1 MDR subline cytotoxicity | Potency, µM (top dose mostly 46.1 µM), hits mostly cytotoxic | KB-V1 MDR cells viability, CellTiter-Glo, 72 h | 3.4% of 400,000 active; further: on the % scale 0 is the no-effect control and ±100 the full control effect; nearly all actives have a fitted effect of over 60% in size
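Cells of the MDR subline KB-V1 are plated, dosed with compound at multiple concentrations, and incubated 72 h at 37 degrees C; CellTiter-Glo is then added and luminescence read after 10 min.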
* marks the source's active call; other numbers are inactive results; i = inactive; ? = inconclusive; nt = not tested or not shown; ! = not active in a repeat; [ ] = remark or other dose. The list is not random: actives were taken first. Their share in the collection is about 5.9%. The call rests on the fitted dose curve; in most records, active means well fitted curve in the direction sought with a large enough effect; inconclusive means small, poorly fitted or top-dose-only effect, or another doubt; inactive means no such curve, though single readings can be large; an effect the other way counts as inactive or inconclusive. Potency means the concentration at half of the fitted maximal effect.

SMILES	TGFb inhibitor	HepG2 tox	ATXN2 expr inh	S2 tox	KB-3-1 cytotox	KB-V1 MDR tox
CCc1ccc(NC(=O)CN2CCCN(Cc3cccc(Cl)c3)S2(=O)=O)cc1	0%	-20%	nt	nt	i	i
O=C(NCc1ccccc1)c1cccn1-c1nnc(N2CCCCC2)s1	-5%	-20%	nt	nt	i	i
Cc1cccc(COCC(Cc2ccccc2)N2CCN(C(=O)c3ccc(C(F)(F)F)cc3)CCC2=O)c1 (stereo not drawn)	?	-32%	?	?	21µM*	12µM*
CC(C)(C)NCCOCCOc1ccccc1-c1ccccc1	-7%	-5%	-12%	i	i	23µM*
CC1=C(C(=O)N(C(C)C)C(C)C)CC(CC(=O)NC(c2ccccc2)c2ccccc2)C(=O)N1CCC1=CCCCC1 (stereo not drawn)	11µM*	-27%	0%	nt	?	?
COc1ccc(-c2noc(N3CCC(C(=O)N4CCN(c5ccccc5F)CC4)CC3)n2)cc1	3%	-4%	0%	i	i	i
CCCc1nn2c(=O)cc(COC(=O)c3cccc(NC(=O)c4cccs4)c3)nc2s1	1%	-45%	nt	nt	nt	nt
CCOC(=O)C1=C(CN2CC(C)CC(C)C2)NC(=O)NC1c1ccc2c(c1)OCO2 (stereo not drawn)	-10%	5%	nt	i	i	18µM*
Cc1ccc(N2C(=O)C3C4C=CC(CNC(=S)Nc5ccc(Cl)cc5)(O4)C3C2=O)cc1 (stereo not drawn)	-28%	-3%	-12%	i	?	8.2µM*
CCN(CC)c1ccc(/C=N/NC(=S)NCc2ccccc2)c(O)c1	?	-4%	?	i	7.3µM*	i
CCc1cc2cc(C)cc(C)c2nc1SCC(=O)N1CCN(C(=O)c2ccco2)CC1	?	2%	-17%	?	?	23µM*
Cc1cccc(NC(=S)N(CCN(C)C)Cc2cc3cccc(C)c3[nH]c2=O)c1	4%	-32%	-4%	i	i	16µM*
CS(=O)(=O)N(CC(=O)N1CCN(c2ccc(F)cc2)CC1)c1cccc(Cl)c1	-3%	6%	4%	i	i	9.2µM*
CCN(CC)S(=O)(=O)c1cc(C(=O)Nc2ccncc2)ccc1Cl	?	-33%	-22%	i	21µM*	16µM*
COc1ccc(S(=O)(=O)N2CCCCCC2)cc1C(=O)N(C)CC(=O)Nc1ccc(F)cc1	2%	4%	-25%	i	i	i
CCN(CC)S(=O)(=O)c1ccc(N2C(=O)CC2(/C=C/c2ccccc2)C(=O)NC2CCCC2)cc1 (stereo not drawn)	4%	1%	2%	i	i	2.6µM*
Cc1nn(-c2ccccc2)c2c1C(c1ccc([N+](=O)[O-])cc1)N1C(=N2)C(=O)Nc2ccccc21 (stereo not drawn)	?	11%	-24%	i	23µM*	18µM*
CCOc1cccc(CN2CCN(c3cccc(C(F)(F)F)c3)CC2)c1O	8%	-7%	-29%	i	i	i
O=C(N/N=C/c1ccc([N+](=O)[O-])o1)c1ccc(O)cc1	?	-95%	11µM*!	?	?	?
CCOc1cc(N2CCOCC2)c(OCC)cc1NC(=O)Cc1cccc(OC)c1	9%	-10%	7%	i	i	i
COc1cccc(CNC(=O)Nc2cc(C(=O)NCc3cccc(F)c3)ccc2N2CCCC2)c1	-21%	-15%	?	?	?	i
CCOc1ccc(NC(=O)CSc2nnc(-c3ccc(OCC)cc3)o2)cc1	3%	1%	7%	i	i	?
COc1ccc(N2CCN(C(=O)c3ccc(-n4nc(C)cc4C)cc3)CC2)cc1	-18%	0%	6%	i	i	16µM*
CC1=C(C(=O)Nc2cccnc2)C(c2ccc(F)cc2)n2nc(SCc3ccccc3F)nc2N1 (stereo not drawn)	5%	-12%	-7%	i	i	i
O=C(NCc1cccnc1)c1cccc(NS(=O)(=O)c2ccc(Br)cc2)c1	1%	-10%	-23%	i	5.8µM*	i
SMILES	TGFb inhibitor	HepG2 tox	ATXN2 expr inh	S2 tox	KB-3-1 cytotox	KB-V1 MDR tox
Cc1cc(NC(=O)CSc2nccn2-c2cccc(C)c2C)no1	-8%	-9%	?	i	?	10µM*
O=C(OCC12CC3CC(CC(C3)C1)C2)c1ccc(NCc2cc(O)ccc2O)cc1	?	11µM*	10µM*	13µM*	?	i
O=C(Nc1cccc(-c2ccc(N3CCCCC3)nn2)c1)C(F)(F)F	16%	8.9µM*	nt	?	?	?
C=C(/C=C/c1ccc(N(C)C)cc1)c1nc2ccccc2s1	-20%	-31%	nt	nt	i	?
CCCn1c(NC(=S)Nc2ccccc2)nc2ccccc21	?	-70%	-4%	i	?	16µM*
O=C(O[C@H]1[C@H](Cc2ccccc2)NS(=O)(=O)[C@H]2CC3C=C[C@]12O3)c1ccc(Br)cc1	-20%	40%	nt	nt	i	?
Cc1cccc(Nc2nnc(-c3ccc(C)c(S(=O)(=O)N4CCN(C)CC4)c3)c3ccccc23)c1	?	-19%	nt	nt	nt	nt
O=C(Cn1c(=O)n(-c2ccccc2Cl)c(=O)c2sc3ccccc3c21)NC1CCCCC1	5%	5%	9%	?	i	i
COc1cccc(Nc2nnc(SCc3nc4ccccc4s3)s2)c1	-46%	-32%	35%	i	i	?
CCOc1ccc(S(=O)(=O)NCCC(=O)N2CCN(c3ncccn3)CC2)cc1	-6%	-1%	4%	i	i	18µM*
C/C(Cl)=C\Cn1c(NCCc2ccccc2)nc2c1c(=O)n(C)c(=O)n2C	-13%	-21%	?	i	i	?
COC(=O)C1CCN(Cc2ccc3c(c2)CN(C(=O)c2ccc(-n4cnnn4)cc2)CCO3)CC1	nt	nt	nt	i	nt	nt
Cc1cccc(CNC(=O)c2cnn(-c3ncc(C)c(-c4cccs4)n3)c2C2CC2)n1	nt	nt	nt	i	nt	nt
C=CCn1cc(CN2CCC(C(=O)Nc3ccc(Oc4cccnc4)cc3)CC2)c(C)n1	-17%	1%	-4%	i	i	i
O=C(NCCSCc1ccccc1)c1ccccc1	?	-26%	4%	i	i	i
COc1ccc(OC)c(-c2cc(C(=O)NCc3cccs3)no2)c1	?	0%	7%	i	i	16µM*
Cc1cccc(-n2ncc3c(N4CCN(CCO)CC4)ncnc32)c1	23%	-12%	5%	i	i	i
CNc1ccc(-c2ccccc2OC)cn1	-7%	-1%	6%	i	i	i
Oc1ccc(/C=N/Nc2nccnc2Cl)cc1	0%	-78%	22%	i	16µM*	?
O=C(NCc1cccc(Cl)c1)C1Cc2c(-c3ccccc3Oc3ccccc3)ccnc2O1 (stereo not drawn)	?	-28%	?	i	i	?
COc1cccc(NC(=O)C2(C)CCN2C(=O)CC2CCCC2)c1 (stereo not drawn)	-12%	0%	3%	i	i	16µM*
CCCS(=O)(=O)c1ncc(Cl)c(C(=O)N(Cc2ccccc2)Cc2ccco2)n1	8.9µM*	4µM*	nt	nt	nt	nt

Source: PubChem (National Center for Advancing Translational Sciences (NCATS))
